The values below come from PubChem BioAssay (NCI).

A short description of test [1]: NCI Yeast Anticancer Drug Screen. Data for the rad50 strain (AID 155).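 Note: 0% = growth of vehicle-only cultures of the same strain.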 The note with it: S. cerevisiae rad50 strain growth inhibition, active compounds read high. In short, it runs like this: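 Yeast carrying a defined DNA repair defect were exposed to test compounds, and growth was compared with vehicle-treated controls to give percent inhibition.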
The nature of test [2]: NCI Yeast Anticancer Drug Screen. Data for the mec2-1 strain (AID 157). The note with it: S. cerevisiae mec2-1 strain, active compounds read high. In short, it runs like this: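 Yeast mec2-1 mutant treated with compound. Readout: growth inhibition vs vehicle controls.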
Test [3] can be described thus: NCI Yeast Anticancer Drug Screen. Data for the sgs1 mgt1 strain (AID 161).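 Note: 0% = growth of cultures given vehicle only.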 The settings on record: S. cerevisiae sgs1 mgt1 strain, active compounds read high. The procedure, abridged: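 Mutant yeast exposed to compound; growth scored against vehicle-only wells.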
Test [4] in a line: NCI Yeast Anticancer Drug Screen. Data for the cln2 rad14 strain (AID 165).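 Note: 0% = growth equal to vehicle treated cultures.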 The note with it: S. cerevisiae cln2 rad14 strain, active compounds read high. In short, it runs like this:
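cln2 rad14 yeast strain; compound exposure; growth inhibition read vs vehicle controls.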

A short description of test [5]: NCI Yeast Anticancer Drug Screen. Data for the bub3 strain (AID 167). The note with it: S. cerevisiae bub3 mutant strain, active compounds read high. The procedure, abridged:
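Compounds were applied to a genetically altered yeast strain carrying a cell-cycle control defect. Growth inhibition was scored against vehicle-treated controls.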

Test [6] is described as follows: NCI Yeast Anticancer Drug Screen. Data for the mlh1 rad18 strain (AID 175). The settings on record: S. cerevisiae mlh1 rad18 strain growth inhibition, active compounds read high. The procedure, abridged: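 Yeast w/ defined DNA-repair lesions; compound exposure; growth vs vehicle controls → % inhibition.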
Setting [7] is: at 5.0 µM (retest, dose inferred, filed as 0.5).
Setting [8] is: at 50.0 µM (retest, dose inferred, filed as 5.0).

Compounds without any hit were thinned out: in the full panel of roughly 79,000, 15% have a hit. Values without a mark were called inactive. Activity calls are given as the source filed them. Cut-off read from the data, not from the text of the source: active = growth inhibition above about 70%; inactive = the rest.

Turning to `O=C(c1ccccc1)c1cc(CN(CCCl)CCCl)c(O)cc1O`, the growth inhibition in test [1] (setting [7]) is 0%; in test [1] (setting [8]), 32%; in test [1] (at 50.0 µM) it was 54.3%; in test [2] (setting [7]) it was -17%; in test [2] (setting [8]) it was 43%; in test [2] (at 50.0 µM) it was 17.9%. Also, the growth inhibition in test [3] (setting [7]) was 7%; in test [3] (setting [8]) it was 75% (active); in test [3] (at 50.0 µM), 43%; in test [4] (setting [7]), -2%; in test [4] (setting [8]), -1%; in test [4] (at 50.0 µM), 13.2%. The growth inhibition in test [5] (setting [7]) is -6%; in test [5] (setting [8]) it was -4%; in test [5] (at 50.0 µM) it was 29.3%; in test [6] (setting [7]), 11%; in test [6] (setting [8]), 86% (active); in test [6] (at 50.0 µM), 80.3% (active).

In the case of `O=C(NCC1(O)N=C(c2ccc(F)cc2)c2ccsc2-n2cccc21)c1ccc(Cl)cc1Cl` (configuration not stated), the growth inhibition in test [1] (setting [7]) was 6%; in test [1] (setting [8]), 63%; in test [1] (at 50.0 µM) it was 96.7% (active); in test [2] (setting [7]), -2%; in test [2] (setting [8]) it was 44%; in test [2] (at 50.0 µM) it was 95.5% (active). The growth inhibition in test [3] (setting [7]) was -8%; in test [3] (setting [8]), 63%; in test [3] (at 50.0 µM) it was 97.2% (active); in test [4] (setting [7]) it was 2%; in test [4] (setting [8]), 79% (active); in test [4] (at 50.0 µM), 93.8% (active). Also, the growth inhibition in test [5] (setting [7]) is 9%; in test [5] (setting [8]) it was 66%; in test [5] (at 50.0 µM), 94.5% (active); in test [6] (setting [7]), 6%; in test [6] (setting [8]), 77% (active); in test [6] (at 50.0 µM), 94.9% (active).

As for `O=[N+]([O-])/C=C/c1c(Cl)cccc1Cl`, the growth inhibition in test [1] (setting [7]) is 99% (active); in test [1] (setting [8]), 99% (active); in test [1] (at 50.0 µM), 99.2% (active); in test [2] (setting [7]), 100% (active); in test [2] (setting [8]), 100% (active); in test [2] (at 50.0 µM) it was 99.2% (active). The growth inhibition in test [3] (setting [7]) is 99% (active); in test [3] (setting [8]) it was 99% (active); in test [3] (at 50.0 µM) it was 99.3% (active); in test [4] (setting [7]), 99% (active); in test [4] (setting [8]), 99% (active); in test [4] (at 50.0 µM) it was 98% (active). Besides, the growth inhibition is 100% (active) in test [5] (setting [7]); 99% (active) in test [5] (setting [8]); 99.3% (active) in test [5] (at 50.0 µM); 99% (active) in test [6] (setting [7]); 99% (active) in test [6] (setting [8]); 99.2% (active) in test [6] (at 50.0 µM).

Turning to `Clc1ccc(Cl)c(Cl)c1`, the growth inhibition is -10% in test [1] (setting [7]); 99% (active) in test [1] (setting [8]); 98.4% (active) in test [1] (at 50.0 µM); -3% in test [2] (setting [7]); 97% (active) in test [2] (setting [8]); 99% (active) in test [2] (at 50.0 µM). Besides, the growth inhibition in test [3] (setting [7]) was -6%; in test [3] (setting [8]) it was 98% (active); in test [3] (at 50.0 µM) it was 98.8% (active); in test [4] (setting [7]), 8%; in test [4] (setting [8]) it was 92% (active); in test [4] (at 50.0 µM), 96.5% (active). For the same compound, the growth inhibition in test [5] (setting [7]) was -8%; in test [5] (setting [8]) it was 98% (active); in test [5] (at 50.0 µM), 62%; in test [6] (setting [7]), 2%; in test [6] (setting [8]), 99% (active); in test [6] (at 50.0 µM) it was 98.2% (active).
